In PubChem BioAssay (NCI):
Compounds without any hit were thinned out: in the full panel of roughly 83,000, 20% have a hit.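 The test compound was applied at a single concentration to cells in 96-well plates for 48 hours, and percent growth was recorded.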 A number with no mark means an inactive call. Calls of active or inactive are those of the source. How the source made its calls: active means growth percent below 10; inactive means the rest.

Tested on: MDA-MB-468 breast
Experiment: NCI-60 one-dose screen, 48 h (100 = growth as untreated, 0 = no growth, -100 = all killed)
Details: 10 µM unless noted

Structure (SMILES) | growth
CCN1CCN(Cc2ccc(NC(=O)Nc3cccc(-n4ccc5c(NC(=O)c6ccccc6)nccc54)c3)cc2C(F)(F)F)CC1 | 20.2%
CC1=CCC2C1CC=C(C)C(CC[C@H]1[C@@](C)(O)CCC3OC(C)(C)[C@H](OC(=O)c4ccccc4)CC[C@@]31C)C2(C)C (stereo not given in full) | 64.8%
C=C(CNCCc1ccc(O)cc1)[C@@H]1CC[C@]2(COC3CCCCO3)CC[C@]3(C)[C@H](CC[C@@H]4[C@@]5(C)CCC(N)C(C)(C)[C@@H]5CC[C@]43C)[C@@H]12 (stereo not given in full) | -85.6% (active)
Cn1cc(-c2nonc2-c2c[nH]c3ccc(F)cc23)c2cc(Br)ccc21 | 58.7%
CCc1ccc(/C=C/c2ccc(O)c3ncccc23)[n+](C)c1 | 19.6%
COc1ccc(-c2ccc3c(c2)sc2nc(-c4ccc(F)cc4)cn23)cc1 | 66.7%
Cc1nn(-c2ccccc2)c(Oc2ccccn2)c1-c1nc2ccccc2s1 | 80%
COc1cc(/C=C/c2cc(/C=C/c3ccc(O)c(OC)c3)n(-c3ccccc3)n2)ccc1O | -31.9% (active)
CCN(CC)c1ccc2c(c1)Oc1nc(N)c(C#N)c(N)c1C2Sc1ccc(SC)cc1 (stereo not given) | -37.4% (active)
COC(=O)C(C)[C@H]1CC[C@@H]2[C@]1(C)CC=C1[C@]23C=C[C@]2(C[C@@H](OC(C)=O)CC[C@]12C)C(C(=O)OC)C3C(=O)OC (stereo not given in full) | 94.1%
CCc1ccccc1-n1[nH]c(C)c(C=N)c1=O | 90.3%
CC1(C)CCc2cc(-c3ccn(S(=O)(=O)c4ccc(Cl)cc4)n3)ccc2O1 | 48.9%
N#Cc1c(-c2cccs2)cc(-c2cccnc2)[nH]c1=O | 101%
CCCCCCC(C)CC1=C(O)c2ccccc2C(=O)C1=O (stereo not given) | 1.43% (active)
NS(=O)(=O)c1ccc(Nc2nc(N/N=C/c3ccc([N+](=O)[O-])cc3)nc(Nc3ccccc3)n2)cc1 | 1.11% (active)
O=C(NC1CCC(Br)CC1)C1CCCC(S(=O)(=O)NC2CCCCC2)C1 (stereo not given) | -3.64% [25 µM] (active)
O=C1c2c(c3c4cc(Br)ccc4[nH]c3c3ccc4ccccc4c23)C(=O)N1CCN1CCCCC1 | 15%
Cc1cc2c(c(=O)o1)C(c1ccc(OC(=O)N3CCOCC3)cc1)C(C#N)=C(N)O2 (stereo not given) | 119%
COc1ccc(C/C(C)=C(/c2ccc(OCCN3CCCCC3)cc2)c2ccc(OC(=O)NCc3ccccc3)cc2)cc1 | -82.7% (active)
C/C(=N/O)c1ccc(F)cc1 | 75%

Structure (SMILES) | growth
CCCCC1=C(Br)C(=O)c2ncccc2C1=O | 84.2%
C=C1CC[C@@H]2[C@](C)(COC(C)=O)[C@H](OC(C)=O)CC[C@@]2(C)[C@@H]1C/C=C1/C(=O)OC[C@H]1OC(C)=O | 7.98% (active)
COc1cc(/C=N/NC(=O)c2ccccc2Nc2cccc(C(F)(F)F)c2)ccc1O | 28.3%
COC(=O)c1ccc(C(C)C)cc1 | 110%
O=C(O)c1ccc(Br)nc1 | 88.6%
COc1cc(/C=C/C(=O)c2cc(OC)c(OC)c(OC)c2)ccc1Oc1nc2c(c(=O)n(C)c(=O)n2C)n1C | -72% (active)
FC(F)(F)c1ccc2c(c1)n1cnnc1c1nncn21 | 105%
O=C1CC2(CCOCC2)Oc2ncccc21 | 30.4%
C[N+](C)(C)c1ncnc2nc[nH]c12 | 90.3%
O=C1C(=O)c2ccccc2C(O)=C1CCCc1ccc(C2CCCCCC2)cc1 | 5.94% (active)
CC(=O)CC(C)(C)c1ccc(Cl)cc1 | 90.4%
N/C(=N\c1nc2c(Br)cccc2s1)C(Br)Br | -58.8% (active)
COc1cc(/C=C/c2cc(/C=C/c3ccc(O)c(OC)c3)n(C(=O)Nc3ccc(F)cc3)n2)ccc1O | -14.6% (active)
CCCC(OC(C)=O)c1ccc2c(c1)OCO2 (stereo not given) | 103%
Nc1nc(-c2cccc([N+](=O)[O-])c2)c(N=Nc2ccccc2Cl)s1 | 55.2%
CCc1ccccc1NC(=O)c1sc2nc3c(cc2c1N)CCCC3 | 43%
O=C(Nc1ccc(CN2CCOCC2)cc1)c1ccc(-c2cc(Cl)ccc2Cl)o1 | -56.1% (active)
CN(C)c1ccc(/C=N/NC(=O)CSc2nc3sc4c(c3c(=O)n2-c2ccccc2)CCCCC4)cc1 | 26.2%
Cc1c2cnccc2c(C)c2c1oc1ccccc12 | 82.6%
CCN(CC)CCCC(C)N/C(=C1\C(=O)NC(=O)\C1=C(/NC(C)CCCN(CC)CC)c1cccc(OC)c1)c1cccc(OC)c1 (stereo not given) | -42.6% (active)
